Results reported in PubChem BioAssay (NCATS).
Inconclusive results are not listed. Calls of active or inactive are those of the source. Calls follow the shape of the dose curve; as a rule, active = well fitted inhibition curve with a large enough effect; inconclusive = small, poorly fitted or top-dose-only effect; inactive = flat fitted curve, though single readings scatter.

Experiments:
Assay in all cases: qHTS profiling for inhibitors of Plasmodium falciparum proliferation (AID 504749); also: nearly all actives have a fitted effect of over 60% in size
Settings in all cases: P. falciparum in erythrocytes, SYBR Green DNA, 72 h; series mostly up to 28.7 µM
CP238 = test system: CP238
Outline: (§1)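 Parasite proliferation within erythrocytes, 72 h exposure. Endpoint: SYBR Green I fluorescence after overnight lysis at room temperature. Controls: 0.29 uM artemisinin, DMSO.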

CP247 = test system: CP247
Outline: as §1

CP250 = test system: CP250
Outline: as §1

CP252 = test system: CP252
Outline: as §1

CP256 = test system: CP256
Outline: as §1

CP260 = test system: CP260
Outline: as §1

CP262 = test system: CP262
Outline: as §1

CP265 = test system: CP265
Outline: as §1

CP266 = test system: CP266
Outline: as §1

CP268 = test system: CP268
Outline: as §1

CP269 = test system: CP269
Outline: as §1

CP286 = test system: CP286
Outline: as §1

CP291 = test system: CP291
Outline: as §1

CP297 = test system: CP297
Outline: as §1

CP305 = test system: CP305
Outline: as §1

CP315 = test system: CP315
Outline: as §1

CP325 = test system: CP325
Outline: as §1

CP329 = test system: CP329
Outline: as §1

CP335 = test system: CP335
Outline: as §1

DFO2036 = test system: DFO2036
Outline: as §1

Measured: Potency

COc1cc(C(=O)N2CCOCC2)cc(OC)c1OC
inactive: all assays above

NC(=O)NC(=O)Cc1ccccc1
inactive: all assays above

CCN(CC)CCSC(=O)C(c1ccccc1)c1ccccc1
inactive: all assays above

NC(=O)NNc1ccccc1
inactive: all assays above

O=c1cc[nH]c(=O)[nH]1
inactive: all assays above

O=C(Oc1ccccc1C(=O)O)c1ccccc1O
inactive: all assays above

Cc1cccc(Nc2cc(Cl)nc(SCC(=O)O)n2)c1C
inactive: all assays above

CC(=O)Nc1ccc(/C=N/NC(N)=S)cc1
inactive: all assays above

Oc1cn2c(n1)Nc1ccc(Cl)c(Cl)c1C2
inactive: all assays above

CCCCc1ncc(/C=C(\Cc2cccs2)C(=O)O)n1Cc1ccc(C(=O)O)cc1
inactive: all assays above

CCCCOC(=O)c1ccc(O)cc1
inactive: all assays above

Nc1ccc(S(=O)(=O)Nc2nccs2)cc1
inactive: all assays above

COc1ccccc1O
inactive: all assays above

O=Cc1ccccc1C=O
inactive: all assays above
